About 7,900 targets were measured; listed, in parts, are those with a hit and a random draw of the rest. About 0.6% of all pairs of compound and target were hits.
What follows are targets tested with c1cn2cc(-c3ccc4cn[nH]c4c3)nc(Nc3ccc(N4CCOCC4)cc3)c2n1 [entospletinib] (assay: log2 fold change, soluble protein after heating vs DMSO (PISA); higher = thermal stabilisation; K562 cells, 10 uM, 30 min; active = over 0.2 and 3.5 SD of the protein, either way, in both replicates (recomputed)).
Procedure, shortened: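 K562 cells at 2×10^6 cells/mL were given 10 μM compound for 30 min. Aliquots then went through 3 min of heating across 48°C-58°C, were pooled, and were extracted in PBS with 0.5% NP-40 at 4°C, and the supernatant after 21,000xg for 90 min was quantified by TMTpro 16plex LC-MS/MS with channel sums equalised. Thermal stability relative to control samples, from duplicates, is given as log2 fold change.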

Chain of UniProt Q13362 (Q13362 whole entry, looked up): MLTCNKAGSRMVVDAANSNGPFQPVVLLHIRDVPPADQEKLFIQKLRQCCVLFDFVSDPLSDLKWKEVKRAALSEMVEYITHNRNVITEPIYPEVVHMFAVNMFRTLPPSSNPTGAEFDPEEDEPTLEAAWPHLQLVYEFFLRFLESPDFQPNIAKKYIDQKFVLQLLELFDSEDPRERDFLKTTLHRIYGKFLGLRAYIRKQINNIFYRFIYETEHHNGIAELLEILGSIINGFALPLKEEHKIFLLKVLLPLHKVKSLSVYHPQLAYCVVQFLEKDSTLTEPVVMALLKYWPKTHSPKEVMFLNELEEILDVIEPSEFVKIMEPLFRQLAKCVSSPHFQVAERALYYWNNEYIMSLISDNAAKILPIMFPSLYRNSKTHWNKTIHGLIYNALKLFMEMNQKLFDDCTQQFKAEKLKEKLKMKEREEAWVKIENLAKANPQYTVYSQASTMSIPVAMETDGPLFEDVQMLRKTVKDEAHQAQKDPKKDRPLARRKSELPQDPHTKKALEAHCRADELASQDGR
Chain of UniProt Q8TCG2 (Q8TCG2 whole entry, looked up): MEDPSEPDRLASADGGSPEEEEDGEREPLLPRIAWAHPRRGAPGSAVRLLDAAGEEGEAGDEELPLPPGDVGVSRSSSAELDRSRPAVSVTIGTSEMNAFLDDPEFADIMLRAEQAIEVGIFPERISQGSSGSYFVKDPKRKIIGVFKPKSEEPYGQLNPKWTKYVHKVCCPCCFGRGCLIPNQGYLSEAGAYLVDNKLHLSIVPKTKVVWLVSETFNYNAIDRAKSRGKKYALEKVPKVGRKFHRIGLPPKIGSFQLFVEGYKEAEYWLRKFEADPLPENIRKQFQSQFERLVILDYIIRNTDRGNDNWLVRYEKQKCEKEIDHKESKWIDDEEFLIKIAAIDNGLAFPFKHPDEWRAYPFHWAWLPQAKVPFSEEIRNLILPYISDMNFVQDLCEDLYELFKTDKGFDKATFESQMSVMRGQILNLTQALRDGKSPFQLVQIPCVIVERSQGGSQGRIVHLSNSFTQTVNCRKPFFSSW
Chain of UniProt O15305 (O15305 whole entry, looked up): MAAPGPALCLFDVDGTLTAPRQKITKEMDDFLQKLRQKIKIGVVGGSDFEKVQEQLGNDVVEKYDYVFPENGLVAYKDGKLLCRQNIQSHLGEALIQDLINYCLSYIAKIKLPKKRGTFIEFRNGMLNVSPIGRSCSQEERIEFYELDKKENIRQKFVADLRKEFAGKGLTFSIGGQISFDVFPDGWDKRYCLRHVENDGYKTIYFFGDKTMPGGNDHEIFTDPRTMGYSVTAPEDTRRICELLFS
Chain of UniProt P11498 (P11498 whole entry, looked up): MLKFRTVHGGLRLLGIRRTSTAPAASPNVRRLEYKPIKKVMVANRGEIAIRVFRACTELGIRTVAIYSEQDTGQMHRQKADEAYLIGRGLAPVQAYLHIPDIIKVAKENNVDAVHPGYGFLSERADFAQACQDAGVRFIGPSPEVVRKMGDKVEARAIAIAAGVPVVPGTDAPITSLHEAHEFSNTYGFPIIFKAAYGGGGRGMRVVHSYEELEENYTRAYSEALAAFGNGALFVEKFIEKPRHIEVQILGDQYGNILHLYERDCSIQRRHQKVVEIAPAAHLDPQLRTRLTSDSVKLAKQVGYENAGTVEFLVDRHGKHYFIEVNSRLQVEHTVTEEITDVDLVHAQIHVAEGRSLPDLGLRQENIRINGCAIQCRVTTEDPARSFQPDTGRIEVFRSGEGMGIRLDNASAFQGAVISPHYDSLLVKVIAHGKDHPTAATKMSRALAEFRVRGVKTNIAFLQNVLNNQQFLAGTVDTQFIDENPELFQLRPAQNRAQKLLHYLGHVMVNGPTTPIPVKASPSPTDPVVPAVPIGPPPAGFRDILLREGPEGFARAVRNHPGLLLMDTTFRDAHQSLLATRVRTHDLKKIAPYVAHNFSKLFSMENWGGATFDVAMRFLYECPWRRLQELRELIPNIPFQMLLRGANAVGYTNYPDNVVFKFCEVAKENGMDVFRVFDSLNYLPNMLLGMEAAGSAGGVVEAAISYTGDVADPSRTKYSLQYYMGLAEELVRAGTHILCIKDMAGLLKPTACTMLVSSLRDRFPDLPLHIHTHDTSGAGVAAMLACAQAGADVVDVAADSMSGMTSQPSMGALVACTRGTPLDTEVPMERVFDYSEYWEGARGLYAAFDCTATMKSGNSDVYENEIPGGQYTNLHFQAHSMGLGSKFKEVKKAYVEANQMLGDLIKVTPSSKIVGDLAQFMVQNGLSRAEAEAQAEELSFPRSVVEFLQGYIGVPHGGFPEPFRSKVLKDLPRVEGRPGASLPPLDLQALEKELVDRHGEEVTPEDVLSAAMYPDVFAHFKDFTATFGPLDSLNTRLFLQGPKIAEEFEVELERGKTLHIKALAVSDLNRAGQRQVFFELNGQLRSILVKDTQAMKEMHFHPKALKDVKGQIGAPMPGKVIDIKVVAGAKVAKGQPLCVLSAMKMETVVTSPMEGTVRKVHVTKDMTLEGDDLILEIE
Chain of UniProt Q15185 (Q15185 whole entry, looked up): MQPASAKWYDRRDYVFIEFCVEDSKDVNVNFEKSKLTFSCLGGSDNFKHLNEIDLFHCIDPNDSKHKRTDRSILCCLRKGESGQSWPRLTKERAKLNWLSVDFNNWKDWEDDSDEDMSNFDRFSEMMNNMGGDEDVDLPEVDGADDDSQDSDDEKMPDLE
Chain of UniProt Q8WUM4 (Q8WUM4 whole entry, looked up): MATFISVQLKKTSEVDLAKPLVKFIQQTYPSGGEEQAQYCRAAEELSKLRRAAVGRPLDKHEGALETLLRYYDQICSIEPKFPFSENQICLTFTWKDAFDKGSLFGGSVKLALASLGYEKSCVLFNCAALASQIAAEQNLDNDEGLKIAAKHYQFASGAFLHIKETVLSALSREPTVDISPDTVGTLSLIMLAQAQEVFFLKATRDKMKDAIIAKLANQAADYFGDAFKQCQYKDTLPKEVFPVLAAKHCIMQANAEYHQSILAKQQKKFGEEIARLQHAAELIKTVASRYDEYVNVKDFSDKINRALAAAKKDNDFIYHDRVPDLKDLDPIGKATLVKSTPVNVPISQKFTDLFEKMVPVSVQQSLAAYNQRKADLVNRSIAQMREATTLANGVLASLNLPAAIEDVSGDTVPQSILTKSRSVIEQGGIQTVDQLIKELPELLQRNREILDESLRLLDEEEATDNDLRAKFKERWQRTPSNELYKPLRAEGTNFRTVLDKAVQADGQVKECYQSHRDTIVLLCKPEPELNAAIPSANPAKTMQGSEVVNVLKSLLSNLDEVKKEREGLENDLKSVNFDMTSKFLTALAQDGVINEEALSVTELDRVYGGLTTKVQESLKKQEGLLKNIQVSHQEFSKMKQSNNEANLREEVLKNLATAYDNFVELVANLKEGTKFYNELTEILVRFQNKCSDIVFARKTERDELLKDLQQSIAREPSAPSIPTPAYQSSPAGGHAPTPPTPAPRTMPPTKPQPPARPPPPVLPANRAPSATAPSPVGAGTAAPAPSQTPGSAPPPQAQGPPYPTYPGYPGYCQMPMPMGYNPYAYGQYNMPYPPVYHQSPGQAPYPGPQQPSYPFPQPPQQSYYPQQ
Chain of UniProt Q9H5K3 (Q9H5K3 whole entry, looked up): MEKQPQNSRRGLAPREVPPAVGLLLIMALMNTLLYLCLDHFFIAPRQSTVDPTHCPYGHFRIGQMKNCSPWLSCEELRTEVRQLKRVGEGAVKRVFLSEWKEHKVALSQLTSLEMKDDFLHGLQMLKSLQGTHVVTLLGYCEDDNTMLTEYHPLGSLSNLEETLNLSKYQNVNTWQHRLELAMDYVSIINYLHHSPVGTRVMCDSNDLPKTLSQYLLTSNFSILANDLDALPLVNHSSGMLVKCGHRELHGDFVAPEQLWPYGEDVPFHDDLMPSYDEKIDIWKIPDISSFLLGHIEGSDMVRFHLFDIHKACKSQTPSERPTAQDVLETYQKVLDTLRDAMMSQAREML
Chain of UniProt Q9NW08 (Q9NW08 whole entry, looked up): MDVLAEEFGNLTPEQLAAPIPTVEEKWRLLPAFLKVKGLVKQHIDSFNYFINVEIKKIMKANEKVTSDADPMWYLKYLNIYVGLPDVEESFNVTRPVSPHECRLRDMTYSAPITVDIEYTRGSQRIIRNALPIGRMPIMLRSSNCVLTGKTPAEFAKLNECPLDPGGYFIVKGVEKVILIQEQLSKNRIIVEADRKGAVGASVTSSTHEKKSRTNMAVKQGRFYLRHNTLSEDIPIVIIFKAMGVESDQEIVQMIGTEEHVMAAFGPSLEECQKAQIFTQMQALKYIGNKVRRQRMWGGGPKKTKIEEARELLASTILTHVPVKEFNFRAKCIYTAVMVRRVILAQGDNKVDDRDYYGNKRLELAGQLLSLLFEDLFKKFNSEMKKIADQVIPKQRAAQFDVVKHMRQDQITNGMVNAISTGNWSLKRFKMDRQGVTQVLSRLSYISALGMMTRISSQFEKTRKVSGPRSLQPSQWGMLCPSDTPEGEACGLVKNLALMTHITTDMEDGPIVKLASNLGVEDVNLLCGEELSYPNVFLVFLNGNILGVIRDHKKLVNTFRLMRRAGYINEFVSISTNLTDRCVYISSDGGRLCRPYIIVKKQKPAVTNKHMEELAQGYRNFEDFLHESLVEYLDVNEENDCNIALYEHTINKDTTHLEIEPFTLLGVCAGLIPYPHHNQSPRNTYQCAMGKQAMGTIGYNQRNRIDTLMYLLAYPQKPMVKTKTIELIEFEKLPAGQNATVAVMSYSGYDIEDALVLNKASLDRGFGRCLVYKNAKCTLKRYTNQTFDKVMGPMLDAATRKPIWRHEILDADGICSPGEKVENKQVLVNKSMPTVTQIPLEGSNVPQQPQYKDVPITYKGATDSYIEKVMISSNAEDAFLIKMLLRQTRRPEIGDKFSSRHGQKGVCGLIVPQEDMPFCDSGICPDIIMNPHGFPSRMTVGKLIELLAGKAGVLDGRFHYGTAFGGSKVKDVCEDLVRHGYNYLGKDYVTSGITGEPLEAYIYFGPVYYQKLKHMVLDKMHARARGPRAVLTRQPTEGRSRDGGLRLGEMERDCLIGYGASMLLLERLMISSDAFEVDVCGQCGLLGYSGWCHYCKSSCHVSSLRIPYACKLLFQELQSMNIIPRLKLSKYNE

log2 fold change, inactive:
POLR3B (UniProt Q9NW08) 0
POLR3K (UniProt Q9Y2Y1) 0.113
PSMB4 (UniProt P28070) -0.009
PCID2 (UniProt Q5JVF3) 0.014
PCK2 (UniProt Q16822) -0.057
PRKCB isoform 2 (UniProt P05771) -0.012
PPP2R5B (UniProt Q15173) -0.321
POGZ (UniProt Q7Z3K3) 0.101
PEX16 isoform 2 (UniProt Q9Y5Y5) -0.081
PHC3 isoform 7 (UniProt Q8NDX5) -0.215
PSMC4 (UniProt P43686) -0.008
PRPF38B (UniProt Q5VTL8) 0.032
PMM2 (UniProt O15305) -0.194
PTGES3 (UniProt Q15185) -0.005
POM121 (UniProt Q96HA1) -0.051
PI4K2B (UniProt Q8TCG2) -0.005
POLR2M (UniProt P0CAP2) -0.059
PNPLA2 (UniProt Q96AD5) -0.056
PRKAG1 isoform 3 (UniProt P54619) -0.018
POLR2M (UniProt Q6EEV4) 0.056
PRKACA (UniProt P17612) 0.007
PRKAR1A (UniProt P10644) 0.389
PRMT8 (UniProt Q9NR22) 0
PXK (UniProt Q7Z7A4) 0.009
PPP2R5C isoform 4 (UniProt Q13362) -0.023
PPP2R5C isoform 5 (UniProt Q13362) -0.012
PTPA (UniProt A6PVN8) -0.004
PYGL (UniProt P06737) -0.088
PEF1 (UniProt Q9UBV8) 0.023
PDCD6IP (UniProt Q8WUM4) 0.023
PLIN2 (UniProt Q99541) 0.043
PIGG (UniProt Q5H8A4) -0.034
POLR2G (UniProt P62487) 0.183
PARN (UniProt O95453) -0.06
PDE4DIP (UniProt E9PS60) -0.01
PLCL1 (UniProt Q15111) -0.099
PC (UniProt P11498) 0.002

log2 fold change, active:
POMK (UniProt Q9H5K3) -0.293
PMM1 (UniProt Q92871) -0.415

Source: the supplement of paper PMC10849652
